Screen size: about 48,000 compounds; about 13,000 (27%) showed an effect of 50% or more. The list shows a part of the results.
What follows are compounds tested on Wolbachia pipientis (assay: Anti-Wolbachia Cell-Based Screen). Conditions: 5 µM.
Type: functional
Set-up: scale not given: in the data most compounds retested in dose-response had high values

| SMILES | Percent Effect |
| --- | --- |
| O=C(NCCN1CCOCC1)c1n[nH]c(=O)c2ccccc12 | 6.871% |
| CCC(=O)N1CCc2nc(N3CCOCC3)nc(N(C)C)c2CC1 | -3.249% |
| Cc1nc[nH]c1-c1nccn1CCN1CCOC1=O | 102.9% |
| CCn1ccnc1C1CCN(Cc2c(F)cccc2F)CC1 | 1.845% |
| COCCOc1ncccc1C(=O)Nc1ccc(-n2cncn2)c(F)c1 | -9.189% |
| O=C(N1CCCC1)N1CCC(c2nccn2Cc2cscn2)CC1 | -4.277% |
| CS(=O)(=O)NC1CCCN(C(=O)NCc2cccc(F)c2)C1 (stereo not drawn) | 119.2% |
| CCNC(=O)CN(CC)C(=O)c1csc(Cc2ccccc2F)n1 | 97.94% |
| Cc1cnc(CN2CCN(C(C)c3nc(C(C)C)no3)CC2)cn1 (stereo not drawn) | 10.96% |
| Cc1cccc(S(=O)(=O)N2C[C@H]3C[C@H](C(=O)NCC(C)C)[C@@H](C2)O3)c1 | -2.145% |
| Cn1ncc(C(=O)O)c1C(=O)Nc1nc2ccccc2s1 | 107.6% |
| Cc1cc(C2CCCN2Cc2ccn(C)c(=O)c2)no1 (stereo not drawn) | -4.327% |
| COCC1COCCC12CCN(S(=O)(=O)c1cccnc1)CC2.O=C(O)C(F)(F)F (stereo not drawn) | 117.9% |
| CC(C)NC(=O)N1CCOC2(CCCN(c3cccc(C#N)c3)C2)C1 (stereo not drawn) | -9.45% |
| C[C@@H]1CN(c2cc(N3CCC(O)CC3)ncn2)C[C@@]1(O)C1CC1 | -16.8% |
| O=C(O)C(F)(F)F.O=C(c1cccc(Cl)c1)N1CCCC2(CCCNC2)C1 (stereo not drawn) | -4.426% |
| Nc1no[n+]([O-])c1C(=O)NCc1ccccn1 | 131.2% |
| COCCCN1CC2(CCN(Cc3ncc[nH]3)CC2)CC1=O | 10.5% |
| O=C(O)C(F)(F)F.c1cnc(N2CCO[C@H]3[C@H](OCCN4CCCC4)CC[C@@H]32)nc1 | -8.905% |
| NC(=O)c1nc2c(s1)CCN(C(=O)Nc1cccc(Cl)c1)CC2 | 103.6% |
| CC(=O)NCCOc1cccc(Br)c1 | 0.6269% |
| Cc1ccc(-c2csc3c(=O)[nH]c(N4CCCC(C(=O)O)C4)nc23)cc1 (stereo not drawn) | 13.24% |
| O=C(O)C(F)(F)F.O=C1CO[C@@H]2CN(CC3CCOC3)C[C@H]2N1Cc1cccc(F)c1 (stereo partly drawn) | 18.32% |
| COCCN(CCC#N)S(=O)(=O)c1ccc(F)cc1F | 3.199% |
| CCOc1cccc(CNC(=O)NCC(O)c2cccc(F)c2)c1 (stereo not drawn) | 5.413% |
| COc1ccc(N2CCN(CC[C@H](O)c3ccccc3)CC2=O)cc1 | -22.52% |
| Cc1n[nH]c(C)c1-c1nccnc1CC1CCN(C(C)C)CC1 | 127% |

| SMILES | Percent Effect |
| --- | --- |
| CCc1nc(CCNC(=O)Nc2ccc(C(=O)NC)cc2C)cs1 | 3.747% |
| Cc1cnc(N2CCCC3(CCOCC3)C2)nc1 | 109.2% |
| Cc1nc(N(C)CCCc2nccn2C)c2nc(C)oc2n1 | -2.669% |
| c1ccc2oc(C3CCN(Cc4ncon4)CC3)nc2c1 | -12.07% |
| NCCc1c(-c2ccccc2)[nH][nH]c1=O.O=C(O)C(=O)O | 104.8% |
| CS(=O)(=O)N1C[C@H]2N(c3ncccn3)CCC[C@@]2(C(=O)NCC2CC2)C1 | 106.2% |
| O=C(NCCNc1ncccn1)C1CCN(C(=O)NC2CC2)CC1 | 95.19% |
| Cc1ccc(Oc2ncccc2C(=O)N(C)CCCN(C)C)cc1 | 116.5% |
| O=C(C1CCS(=O)(=O)CC1)N1CCC(Cc2ccc(F)cc2)CC1 | -5.215% |
| Cc1ncsc1CN1Cc2cn(C)nc2C(COCC2CC2)C1.O=C(O)C(F)(F)F.O=C(O)C(F)(F)F (stereo not drawn) | 13.37% |
| Cc1ccc([C@@H]2CN(S(=O)(=O)c3ccccc3)C[C@H]2N(C)C)cc1 | -8.566% |
| CCC1CN(c2cnn(C)c(=O)c2Br)CCO1 (stereo not drawn) | 20.16% |
| O=C(NCC(F)(F)F)C(c1cccnc1)N1CCCC1 (stereo not drawn) | -5.02% |
| CC1NC(=O)COC12CCN(C(=O)Cc1ccsc1)CC2 (stereo not drawn) | -21.8% |
| Cc1nc(CN2C(=O)C[C@@H]3[C@@H]2CCN3S(=O)(=O)C2CC2)cs1 | 97.85% |
| COCCN1CCC2(CC1)CC(COC)N(c1ncccn1)C2.O=C(O)C(F)(F)F.O=C(O)C(F)(F)F (stereo not drawn) | -10.3% |
| CC(C)c1ncc2c(n1)CN(Cc1nc(-c3ccco3)no1)CC2 | 103.4% |
| COc1ccc(C2CC(=O)Nc3c2cnn3C2CCCC2)cc1 (stereo not drawn) | -0.6699% |
| O=C1NCC2(CCCN(C(=O)Nc3ccc4scnc4c3)CC2)O1 (stereo not drawn) | -9.08% |
| COc1ccc(OC)c(C(O)CN2CCN(c3cccc(C)c3)CC2)c1 (stereo not drawn) | 116.6% |
| COc1ccnc(CN2CC(=O)N(c3ccc(C)cc3)CC2C)c1OC (stereo not drawn) | -8.096% |
| Cc1nn(C)cc1CN1CCC(c2ncc(Cl)cc2S(C)(=O)=O)CC1 | 110.1% |
| COCc1cnc2n1CCN(Cc1cccnc1)C2C.O=C(O)C(F)(F)F.O=C(O)C(F)(F)F (stereo not drawn) | -12.59% |
| CN1CCC(CNC(=O)c2cccc(NC(N)=O)c2)c2ccccc21 (stereo not drawn) | -10.01% |
| CCC(C)(NCc1cccc(NC(C)=O)c1)c1nc(C)cs1 (stereo not drawn) | -6.571% |
| CCOC(=O)N1CC2(CCNCC2)c2cc(Cl)ccc21.Cl | 107.5% |

— ChEMBL document CHEMBL3988442, “University of Dundee, Small-Polar-MMV Screening Library” (2021)
